TRPV1 potentiator = human TRPV1 potentiation; Q8NER1; TRPV1-expressing cells, Fluo-8 calcium influx, capsaicin EC20 potentiation; potentiation, % at 8.33 µM; 320,000 compounds, 0.02% hits; AID 540277; in the data active = potentiation above about 80%; inconclusive = between about 30% and that limit; also: 0% is about no effect
Target sequence (Q8NER1 whole entry, looked up): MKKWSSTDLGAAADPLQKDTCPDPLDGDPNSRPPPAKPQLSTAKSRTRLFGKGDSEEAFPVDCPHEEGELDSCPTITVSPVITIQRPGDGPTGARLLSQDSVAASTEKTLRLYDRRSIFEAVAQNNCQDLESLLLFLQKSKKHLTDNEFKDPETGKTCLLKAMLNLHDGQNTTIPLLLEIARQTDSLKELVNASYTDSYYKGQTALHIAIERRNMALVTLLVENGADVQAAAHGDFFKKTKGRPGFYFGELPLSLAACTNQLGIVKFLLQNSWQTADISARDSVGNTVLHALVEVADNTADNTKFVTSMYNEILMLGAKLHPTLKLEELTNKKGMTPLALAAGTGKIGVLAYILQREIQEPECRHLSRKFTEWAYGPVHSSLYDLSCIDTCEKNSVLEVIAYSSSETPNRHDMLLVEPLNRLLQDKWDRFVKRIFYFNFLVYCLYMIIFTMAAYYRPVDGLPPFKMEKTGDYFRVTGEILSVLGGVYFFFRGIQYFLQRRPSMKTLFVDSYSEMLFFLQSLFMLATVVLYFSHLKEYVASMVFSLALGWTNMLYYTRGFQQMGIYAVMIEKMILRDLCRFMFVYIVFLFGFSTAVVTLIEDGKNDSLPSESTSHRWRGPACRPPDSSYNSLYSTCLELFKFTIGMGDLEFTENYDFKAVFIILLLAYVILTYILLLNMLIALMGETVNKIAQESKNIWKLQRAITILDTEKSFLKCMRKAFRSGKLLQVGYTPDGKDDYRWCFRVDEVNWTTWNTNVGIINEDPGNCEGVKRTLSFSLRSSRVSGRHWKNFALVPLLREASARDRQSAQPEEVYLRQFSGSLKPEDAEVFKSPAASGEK
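TRPV1-expressing cells were cultured overnight at 35.5C and loaded with Fluo-8 calcium dye for 40 to 90 min at room temperature. After a 10 s baseline, compound was added and calcium influx was read kinetically for 3 min (ex 480/em 520 nm).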
KCNH2 WT inh = inhibitors of human wildtype KCNH2 potassium channel; 340,000 compounds, 0.37% hits; activity change, % at 1.84 µM; AID 720551; Q12809; U2OS, BacMam KCNH2, thallium flux FluxOr; hits give low values;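 active = maximum activity change below -70%; inconclusive = maximum activity change between -70% and -50%; inactive = maximum activity change above -50%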; also: % is scaled to controls: 0 for no effect and ±100 for the full control effect
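U2OS cells were transduced with wild-type KCNH2 virus (2.03 x 10^8 / mL) for 4 h at room temperature, then cultured overnight at 37 C. Thallium flux was read with FluxOr dye. Rate constants were normalized to DMSO controls.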
KCNH2 3.1 block = inhibitors of human KCNH2 3.1 potassium channel isoform. U2OS KCNH2 3.1, thallium flux FluxOr; hits give low values. activity change, % (tested at about 1.8 µM). 340,000 compounds, 0.95% hits;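 active = maximum activity change below -70%; inconclusive = maximum activity change from -70% to -50%; inactive = maximum activity change above -50%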;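 also: thallium influx rate constant from kinetic fluorescence after stimulation buffer; % is scaled to controls: 0 for no effect and ±100 for the full control effect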
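Measured as rate of thallium-driven FluxOr signal in transduced U2OS cells carrying the 3.1 channel, read kinetically for 2 min upon stimulation; values are rate constants scaled to DMSO control wells.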
TRPV1 agonist = human TRPV1 agonism; Q8NER1; TRPV1-expressing cells, Fluo-8 calcium influx, agonist mode; activation, % at 8.33 µM; 320,000 compounds, 0.19% hits; in the data active = activation above about 80%; inconclusive = between about 30% and that limit; also: 0% is about no effect
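TRPV1-expressing cells were cultured overnight at 35.5C and loaded with Fluo-8 calcium dye for 40 to 90 min at room temperature. After a 10 s baseline, compound was added and calcium influx was read kinetically for 3 min (ex 480/em 520 nm).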
An asterisk follows results filed as active; ? = inconclusive; . = not tested or not shown. In the library only some 1.2% were active in any assay of this set; here they are far more common.

SMILES	TRPV1 potentiator	KCNH2 WT inh	KCNH2 3.1 block	TRPV1 agonist
Cc1cccc(CNc2ccc(C(CC(N)=O)NC(=O)c3cccc(Br)c3)cc2[N+](=O)[O-])c1 (stereo unspecified)	26	-1	14	0
COc1cc(/C=N/NC(=O)CN2CCCCC2)ccc1OCc1ccccc1	-4	-4	10	-2
CC[C@]12c3[nH]c4ccccc4c3CCN1C(=O)C(CC(=O)NCCCOC)C[C@@H]2C(=O)N1CCN(C(=O)C2CC2)CC1 (stereo partly specified)	.	21	-6	.
COc1ccc(N2CCN(CC(O)COC(c3ccccc3)c3ccccc3)CC2)cc1 (stereo unspecified)	1	?	-105*	1
N=C1/C(=C/c2coc3ccccc3c2=O)C(=O)N=C2SC(c3ccco3)=NN12	4	-10	-32	7
OCC1(CCCc2ccccc2)CCN(C2CCSCC2)CC1	-13	26	1	3
CCCCNc1c(-c2ccc(OC)c(SC(C)CC)c2)nc2cc(C)ccn12 (stereo unspecified)	.	3	-82*	.
Cc1c(Cl)ccc2sc(NC(=O)c3ccco3)nc12	11	-9	-7	90*
COc1ccc(NC(=O)c2ccc(C)cc2)c(OC)c1	-13	-170*	-154*	9
Nc1ccccc1N=Cc1ccc(-c2cccc(Cl)c2)o1	1	6	2	117*
Cc1c(C(=O)N2CCN(c3ncccn3)CC2)oc2ccc(Cl)cc12	-9	0	-10	6
C[C@@H]1CN([C@@H](C)CO)C(=O)c2cc(C#CC3CCCCC3)cnc2O[C@@H]1CN(C)S(=O)(=O)c1ccc(F)cc1	.	-4	-16	.
O=S(=O)(c1ccc(Br)cc1)N1CCN(c2ccc3nnc(-c4ccccc4)n3n2)CC1	2	-14	-91*	1
COc1ccc(OCC(O)CN2CCN(c3ccc(OC)cc3)CC2)cc1 (stereo unspecified)	9	15	-18	-1
O=C(NCCN1CCN(Cc2ccccc2)CC1)Nc1cc(Cl)cc(Cl)c1	6	?	-93*	2
CCOc1ncccc1C(=O)NCc1ccc(OC)c(OC)c1	10	-6	-102*	-2
CN(CCOc1ccc(Cl)cc1)CC(=O)Nc1ccc(OC(F)F)cc1	-12	-8	-85*	18
C=CCNC(=S)N/N=C(\C)c1cc(OC)c(OC)c(OC)c1	-16	-1	-34	0
CCOC(=O)c1c(C)c[nH]c1C	9	2	-85*	0
COc1ccc(C(=O)N2CCN(c3ccccc3)CC2)cc1S(=O)(=O)N1CCCC1	-3	3	.	-2
COCC(C)OC(=O)C(C#N)c1nc2ccccc2nc1N1CCN(Cc2ccccc2)CC1 (stereo unspecified)	.	12	-26	.
Cc1ccc(C(=O)N/C(=C\c2cn(C)c3ccccc23)C(=O)NCCCn2ccnc2)cc1	19	41	9	2
OCCN1CCN(c2nc(NCc3ccco3)c3ccccc3n2)CC1	8	18	-19	-6
CC(C)N(Cc1cn[nH]c1-c1ccc(-c2ccccc2)cc1)Cc1nccn1C	-5	25	?	8
CC1(C)COC(Cc2ccccc2)=N1	.	-9	-3	.
SMILES	TRPV1 potentiator	KCNH2 WT inh	KCNH2 3.1 block	TRPV1 agonist
CC(=O)c1ccc(NC(=O)C2(c3ccccc3)CCOCC2)cc1	2	0	-108*	-3
CCCC[C@@H](CNC)NC[C@H](Cc1ccc(O)cc1)NCCc1ccc(OCC)cc1	10	-24	-71*	4
Cc1cc(N2CCOCC2)nc2ccc(NC(=S)NCCC(C)C)cc12	16	9	-88*	4
CC1CCN(C(=O)c2ccc([N+](=O)[O-])o2)CC1	2	-2	-72*	-1
COC(=O)C(CCCN1C(=O)c2ccccc2C1=O)(NC(C)=O)c1nnn(C)n1 (stereo unspecified)	6	1	-1	0
COc1ccccc1CNC(=O)Cn1nnnc1CN(C)C(C)C	3	1	15	1
COc1ccc(Br)cc1/C=N/n1c(-c2ccccc2)n[nH]c1=S	80*	4	-8	-6
COc1ccc(C)cc1NC(C)C(=O)NC(=O)NC1CCCCC1 (stereo unspecified)	-14	-3	-97*	17
Cc1nn(-c2ccccc2)c(N2CCCC2)c1/C=C1\N=C(c2ccc(OC(C)C)cc2)OC1=O	6	-4	-75*	0
Cc1noc(C)c1COc1ccccc1C(=O)N1CCN(S(=O)(=O)c2ccc(C(C)C)cc2)CC1	.	9	2	.
N=c1n(Cc2ccc(Cl)cc2)c2ccccc2n1CC(O)COc1ccccc1 (stereo unspecified)	7	?	-85*	1
COc1ccc(N2CCN(S(=O)(=O)c3ccc(OC)c(C(=O)N4CCCCC4)c3)CC2)cc1	-8	-4	-7	4
CC1(CCC(=O)N2CCCC(Nc3ccc(F)cc3)C2)CC1 (stereo unspecified)	-21	5	3	?
Cc1cc(C)c(NC(=O)C2CCN(S(C)(=O)=O)CC2)c(C)c1	.	-14	?	.
COc1ccc(C2=NOC(Cn3nc(C(=O)NCc4cccc(Br)c4)cc3-c3ccccc3)C2)cc1 (stereo unspecified)	.	3	-12	.
C=CCn1c(SC(C)C(=O)Nc2ccc(Cl)cn2)nnc1C1CC1 (stereo unspecified)	-8	4	-13	-9
COc1ccc(-c2[nH]ncc2CN2CCC(O)(c3ccc(Cl)cc3)CC2)cc1	0	1	-70*	4
CN1C(=O)/C(=C\c2ccccc2F)Sc2ccc(C(=O)NC3CCN(Cc4ccccc4)CC3)cc21	6	-83*	-81*	3
O=C(CCCl)Nc1cccc2cccnc12	29	.	.	-4
N=c1c(C(=O)NCC2CCCO2)cc2c(=O)n3ccccc3nc2n1Cc1ccc(Cl)cc1 (stereo unspecified)	-2	-45	-131*	?
CCCN1CCC(=O)N([C@H](COc2ccccc2)c2ccccc2)CC1	-2	20	-95*	18
CC1CCCC(C)N1CCCNC(=O)c1ccc2nc(N3CCOCC3)sc2c1 (stereo unspecified)	-6	1	-6	-1
Cc1ccc(Cl)cc1NC(=O)C(NS(=O)(=O)c1cccs1)c1ccccc1 (stereo unspecified)	-3	-119*	-14	4
O=C(Nc1ccc2c(c1)Cc1ccccc1-2)c1ccncc1	-12	-9	-12	81*
O=C(OCc1cn([C@@H]2C[C@H](c3ccccc3)N(C(=O)C3CCCCC3)C[C@H]2O)nn1)c1ccccc1	.	6	6	.
SMILES	TRPV1 potentiator	KCNH2 WT inh	KCNH2 3.1 block	TRPV1 agonist
CCN(CC)S(=O)(=O)c1ccc(/C=C/C(=O)Nc2cccc(F)c2)cc1	-11	-7	.	97*
CCOC(=O)/C(=C/C=C1\Sc2cc(C)c(C)cc2N1CC)C(C)=O	-5	-15	21	106*
CCN(Cc1ccccc1)C(=O)CSc1ccccc1C(=O)O	1	-233*	-176*	0
Cc1ccc(NC(=O)NCCN2CCCCC2)cc1	0	20	-16	2
O=P(c1ccccc1)(c1ccccc1)N(c1ccccc1)c1ccccc1	-18	52	-70*	21
C[C@H](CO)N1C[C@H](C)[C@@H](CN(C)C(=O)Nc2ccc3c(c2)OCO3)Oc2c(NC(=O)C3CCCCC3)cccc2C1=O	.	3	-16	.
O=C(Nc1ccc(N2CCN(C(=O)c3ccccc3)CC2)c(Cl)c1)c1ccc(Br)o1	5	-12	-102*	19

Screens as filed in PubChem BioAssay.
